# The list is not random: actives were taken first. Their share in the collection is about 2.8%.
# POLK inh = qHTS for Inhibitors of Polymerase Kappa. DNA polymerase kappa (Homo sapiens), Q9UBT6. purified Pol kappa, fluorescent DNA synthesis assay, 10 min. Potency, µM (series often up to 107 µM), for the others: top-dose activity, negative = inhibition, usual class: inhibitors. hit rate 0.53% among 400,000; also: potency is read from the fitted curve at half-maximal effect; % is scaled to controls: 0 for no effect and ±100 for the full control effect
# Target sequence (Q9UBT6 whole entry, looked up): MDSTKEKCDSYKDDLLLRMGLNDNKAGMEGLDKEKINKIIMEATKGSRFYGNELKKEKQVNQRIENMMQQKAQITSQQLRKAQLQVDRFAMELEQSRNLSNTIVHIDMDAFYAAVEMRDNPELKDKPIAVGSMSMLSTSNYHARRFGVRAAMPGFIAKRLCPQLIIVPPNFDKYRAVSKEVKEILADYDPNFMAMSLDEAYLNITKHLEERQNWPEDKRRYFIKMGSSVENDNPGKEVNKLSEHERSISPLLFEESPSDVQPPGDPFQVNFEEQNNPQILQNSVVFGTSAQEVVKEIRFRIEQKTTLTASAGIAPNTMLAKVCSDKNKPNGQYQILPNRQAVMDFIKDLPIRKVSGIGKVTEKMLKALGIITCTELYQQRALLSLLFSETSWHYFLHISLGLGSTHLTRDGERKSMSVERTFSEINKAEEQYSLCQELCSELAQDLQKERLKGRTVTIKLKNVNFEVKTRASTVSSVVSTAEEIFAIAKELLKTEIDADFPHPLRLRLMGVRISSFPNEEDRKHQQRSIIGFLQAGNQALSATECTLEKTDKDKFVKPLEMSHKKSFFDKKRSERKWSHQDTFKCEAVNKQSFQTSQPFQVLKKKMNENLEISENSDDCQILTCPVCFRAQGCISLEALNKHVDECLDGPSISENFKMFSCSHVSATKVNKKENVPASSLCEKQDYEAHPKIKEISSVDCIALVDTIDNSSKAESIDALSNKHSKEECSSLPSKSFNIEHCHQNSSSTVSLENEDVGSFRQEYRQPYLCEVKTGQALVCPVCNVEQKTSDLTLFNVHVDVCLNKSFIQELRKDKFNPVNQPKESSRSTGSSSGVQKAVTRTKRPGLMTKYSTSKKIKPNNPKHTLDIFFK
#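 Pol kappa 10 nM + cpd, 15 min RT; start w/ substrate 50 nM final; fluorescence kinetic read, 0 and 10 min. Neg ctrl: buffer, no enzyme.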
# FEN1 inh = qHTS Assay for the Inhibitors of Human Flap endonuclease 1 (FEN1); P39748; Recombinant FEN1 flap cleavage, fluorescence, 15 min; Potency, µM (titrated, usually from 114 µM), without a hit: at the top dose activity change, negative = inhibition, usual class: inhibitors; hit rate 0.35% among 390,000; AID 588795, 2011; also: potency is read from the fitted curve at half-maximal effect; % is scaled to controls: 0 for no effect and ±100 for the full control effect; nearly all actives have a fitted effect of over 65% in size
#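 With each library titrated from low to high concentration, compounds met 10 nM FEN1 for 15 min at room temperature before 50 nM substrate was added; readings at 0 and 15 min fed four-parameter Hill curve fits.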
# PI5P4Ka inh = qHTS for Inhibitors of phosphatidylinositol 5-phosphate 4-kinase (PI5P4K) | PI5P4Kalpha enzyme, ADP-Glo luminescence, 60 min; stronger effect = lower value | max response, % | hit rate 1.2% among 330,000; active = max response of -50% or lower; inconclusive = between -30% and -50%; inactive = -30% or higher; also: value at the top dose of about 77 µM; % is scaled to controls: 0 for no effect and ±100 for the full control effect
#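 ADP-Glo luminescence end-point read after a 60 min room-temperature kinase reaction of PI5P4Kalpha plus substrate, initiated with ATP at 5 microM final. Buffer: 0.038 M HEPES pH 7.4, EGTA, 0.1% CHAPS, 5% DMSO.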
# POLH inh = qHTS for Inhibitors of Polymerase Eta; DNA polymerase eta (Homo sapiens), Q9Y253; recombinant Pol eta, fluorescent DNA replication assay; Potency, µM (doses to about 114 µM), for inactives: at the highest dose activity change, negative = inhibition, most hits filed as inhibitors; hit rate 1.2% among 390,000; AID 588591, 2011; also: potency is read from the fitted curve at half-maximal effect; % is scaled to controls: 0 for no effect and ±100 for the full control effect
#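 Pol eta at 10 nM preincubated with compounds 15 min at room temperature; reaction started with fluorescent substrate (50 nM final) and read kinetically at 0 and 10 min.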
# Pol beta inh = qHTS Assay for Inhibitors of DNA Polymerase Beta; Potency, µM (top dose mostly 114 µM), without a hit: at the highest dose activity change, negative = inhibition, actives largely listed as inhibitors; P06746; hit rate 1.3% among 340,000; Pol beta primer extension/strand displacement, fluorescence kinetic; also: potency is read from the fitted curve at half-maximal effect; % is scaled to controls: 0 for no effect and ±100 for the full control effect
#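 10 nM enzyme + cpd, 15 min RT; start with substrate 50 nM final; read 0 min and after 10 min RT. Corrected, normalized data; 4-parameter Hill curve fit.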
# POLI inh = qHTS for Inhibitors of Polymerase Iota. Pol iota fluorescent replication assay, 10 min. Potency, µM (top dose mostly 115 µM), inactives show top-dose activity, negative = inhibition, most hits filed as inhibitors. hit rate 1% among 390,000. AID 588590, 2011; also: potency is read from the fitted curve at half-maximal effect
#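 Fluorescent replication assay read twice, at 0 min and 10 min after adding 50 nM (final) substrate. Enzyme (10 nM) and compounds were first incubated 15 min at room temperature; enzyme-free buffer wells were negative controls.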
# Starred values were filed as active, the others as inactive; ? = inconclusive; nt = no result shown; [ ] = another dose, or the depositor's remark. Unless noted, calls follow the shape of the dose curve; as a rule, active = well fitted curve in the direction sought with a large enough effect; inconclusive = small, poorly fitted or top-dose-only effect, or another doubt; inactive = no such curve, though single readings can be large; an effect the other way counts as inactive or inconclusive.
SMILES,POLK inh,FEN1 inh,PI5P4Ka inh,POLH inh,Pol beta inh,POLI inh
O=c1c(S(=O)(=O)c2ccc(Cl)cc2)cn(Cc2ccc(F)cc2)c2ccc(F)cc12,?,17%,nt,-21%,7%,79µM*
Cc1sc2nc(SCC(=O)NCc3ccco3)n(C)c(=O)c2c1C,-5%,-10%,-1,?,27%,?
O=C(O)CCc1ccc(-c2ccccc2)n1Cc1ccco1,?,0%,?,16µM*,-2%,?
Cn1c(=O)n(Cc2ccccc2Cl)c(=O)c2c1[nH]c(=S)n2C,-11%,-4%,-56*,-7%,2%,32%
CC(=O)Nc1ccc2nc(NC(=O)COc3ccccc3C)sc2c1,-1%,-10%,8,-17%,-27%,73%
CC(C)(C)OC(=O)C[C@@H]1C/C=C\C[C@H](CC(=O)NCCO)C(=O)N[C@@H](Cc2ccccc2)COC1=O,-12%,-13%,5,-11%,nt,14%
Cc1ccc(-n2c(CCc3nc4ccccc4[nH]3)n[nH]c2=S)cc1,-6%,9%,-58*,-5%,-1%,18%
CC(C)N1CCc2c(sc(NC(=O)c3cc4cc([N+](=O)[O-])ccc4s3)c2C(N)=O)C1,-27%,?,?,-19%,-22%,26%
N#C/C(=C\c1ccc(-c2ccc([N+](=O)[O-])cc2)o1)C(=O)Nc1nc(-c2cccs2)cs1,?,-14%,?,32µM*,?,14µM*
O=C1S/C(=C\C=C\c2ccco2)C(=O)N1c1ccc(O)cc1,?,-14%,-87*,?,7.9µM*,32µM*
Cc1ccc(/C=C/C2=Cc3c(sc(NC(=O)CSc4n[nH]c(N)n4)c3C#N)C(C)(C)C2)o1,nt,nt,nt,nt,40µM*,nt
Cc1ccc(C(=O)OCn2ncc(Cl)c(Cl)c2=O)cc1,-7%,11%,nt,-22%,-1%,?
CCOC(=O)CSC1=C(C#N)C(=O)NC(c2ccc(OC)c(OC)c2)S1 (centres undefined),-12%,-5%,-72*,3%,18%,?
CNc1ccccc(C(=O)/C=C/c2ccccc2OC)c1=O,-17%,0%,?,14µM*,50µM*,?
CCOC(=O)CSC1=NC(=O)/C(=C/c2ccc(Br)cc2)S1,3%,2%,-55*,-6%,6%,-8%
COCCCNC(=O)[C@@H](Cc1ccccc1)NC(=O)CC[C@H]1O[C@@H](n2ccc(=O)[nH]c2=O)[C@H](O)[C@@H]1O,nt,nt,7,nt,nt,nt
O=C1c2ccccc2C(=O)c2c1cccc2-n1nnc2ccccc21,3%,-10%,0,-12%,-1%,61%
Cc1ccc(C(=O)N2CCN3C(=O)c4ccccc4C23c2ccc(Cl)cc2)cc1 (centres undefined),-8%,11%,4,-18%,3%,-1%
ClN=C1C=CC=CC1=NCl,nt,nt,-77*,nt,nt,nt
COc1cccc(CNC(=O)CCc2c(C)nn(-c3ccc(N4CCOCC4)nn3)c2C)c1,-24%,4%,nt,0%,-19%,-1%
CC[C@@H](C(=O)[C@@H](C)[C@@H](O)[C@H](C)CCc1ccc(C)c(O)c1C(=O)O)[C@H]1O[C@](CC)([C@H]2CC[C@](O)(CC)[C@H](C)O2)C[C@@H]1C,-17%,-17%,?,-27%,22µM*,?
COc1cc2sc3ccc(-c4ccc5[nH]ccc5c4)cc3c(=O)c2cc1OC,-44%,-16%,-7,-6%,nt,79µM*
Cc1ccc(C(=O)Sc2cccccc2=O)cc1,-17%,1%,-27,-14%,40µM*,?
Cc1ccc(S(=O)(=O)N2CCCCC2)cc1NC(=O)Cn1ncc(Cl)c(Cl)c1=O,4%,23%,-52*,56µM*,nt,?
COc1ccc(CN2C(=O)c3ccc(C(=O)O)cc3C2=O)cc1,-9%,9%,-63*,9%,1%,3%
SMILES,POLK inh,FEN1 inh,PI5P4Ka inh,POLH inh,Pol beta inh,POLI inh
COc1ccc(C(=O)N/N=C/c2sc(=O)n(Cc3cccc(C(=O)O)c3)c2Cl)cc1,-8%,-12%,-7,?,-7%,18%
CCn1c2ccccc2c2cc(NC(=O)CSc3nnc(-c4cccc(OC)c4)n3N)ccc21,-13%,-15%,4,-12%,?,?
Cc1csc(NC(=O)CSc2nc3[nH]c(=O)cc(O)c3s2)n1,-14%,-2%,-13,28µM*,nt,8%
COc1cc(NC(=O)COc2ccccc2Cl)ccc1NC(=O)c1cccs1,-2%,9%,-2,0%,7%,50µM*
Cc1nn(-c2ccccc2)c(Cl)c1/C=C1\SC(=S)N(CCCCCC(=O)O)C1=O,-7%,-15%,2,25µM*,27%,-18%
Cc1ccc2oc(-c3cc(NC(=O)c4oc5ccccc5c4C)ccc3Cl)nc2c1,0%,-2%,nt,-19%,6%,18%
CCOC(=O)c1ccccc1NC(=O)c1ccc2nc[nH]c2c1,-3%,-21%,1,-4%,-2%,39%
CC1=NN(c2nc(-c3ccc(F)cc3)cs2)C(=O)C1,-24%,11%,nt,-3%,0%,?
O=C(c1noc2c1CCCC2)N1CCC(CO)(Cc2ccccc2Cl)CC1,1%,0%,-7,-5%,-2%,37%
CC1(C)CCC(C)(C)c2cc(C(=O)Nc3ccc(C(=O)O)cc3)ccc21,7%[19.4 µM],nt,nt,nt,nt,nt
Cc1nn(-c2ccccn2)c2c1C(=O)CC(C)(C)C2Br (centres undefined),-3%,-1%,-1,-21%,10%,-1%
O=C(/C=C/c1ccc(-c2ccccc2)cc1)NCc1cccnc1,-2%,18%,0,-35%,50µM*,?
Cc1cc(C)c2c(=O)n(CC(=O)Nc3ccc(Br)c(C)c3)sc2n1,-4%,?,-62*,5%,0%,?
Cn1c(-c2ccccc2)c(/C=N/NC(=O)c2cccnc2)c2ccccc21,-26%,-35%,-7,-18%,56µM*,21%
Nc1nc(-c2cc(O)ccc2[N+](=O)[O-])cc(-c2ccccc2)c1[N+](=O)[O-],-5%,?,-26,89µM*,-9%,?
